Source: article PMC13083723 (Patterns, 2026)
Among all 5,400 compounds or so, about 190 (3.5%) showed an effect of 50% or more. The sample as a whole holds a higher share of strong results than the screen did.

These molecules were tested on Vero-E6 (assay: primary screen, phospholipidosis by LipidTOX staining; higher = more effect of the substance). Details: 10 µM.
Procedure: To measure drug-induced PLD in Vero-E6 cells, we used the HCS LipidTOX Red Phospholipidosis Detection Reagent (Invitrogen, #H34351), which is non-toxic to cell growth and remains well retained after aldehyde fixation. In this setup, compounds (at 10 μM concentration) and controls (amiodarone: 10 μM concentration; DMSO: 0.1 v/v %) were added to clear-bottom, 384-well plates (PhenoPlate 384-well, black, optically clear flat bottom, tissue-culture treated, Revvity #6057302) using the Echo Liquid Handler (Labcyte).

SMILES | result_ITMP [%]
COc1cc(N2CCC(N3CCN(C)CC3)CC2)ccc1Nc1ncc(Cl)c(Nc2ccccc2S(=O)(=O)C(C)C)n1 | -2.93
O=C([O-])c1nc(=O)[nH]c(=O)[nH]1 | -2.23
N=C(N)NCCC[C@@H](NC(=O)[C@@H]1CCCN1C(=O)[C@@H]1CSSC[C@H](N)C(=O)N[C@@H](Cc2ccc(O)cc2)C(=O)N[C@@H](Cc2ccccc2)C(=O)N[C@@H](CCC(N)=O)C(=O)N[C@@H](CC(N)=O)C(=O)N1)C(=O)NCC(N)=O | -1.55
COc1cc(Nc2c(C#N)cnc3cc(OCCCN4CCN(C)CC4)c(OC)cc23)c(Cl)cc1Cl | 68
CN(c1nccc(=O)[nH]1)C1CCN(c2nc3ccccc3n2Cc2ccc(F)cc2)CC1 | 0.52
CC(C)(C)c1ccc(-c2nc3cccc(N4CCN(Cc5ccc6nccnc6c5)CC4)c3[nH]2)cc1 | 5.05
Clc1ccc(N2CCN(Cc3c[nH]c4ncccc34)CC2)cc1 | 1.68
NC(CSC(c1ccccc1)(c1ccccc1)c1ccccc1)C(=O)O (stereo in doubt) | -1.96
C#Cc1cnc(O)nc1O | -3.59
Nc1ncnc2c1c(-c1cccc(OCc3ccccc3)c1)cn2[C@H]1C[C@@H](CN2CCC2)C1 | 69.4
O=C(O)c1ccc(CN2CCC(CN[C@@H]3C[C@H]3c3ccccc3)CC2)cc1 | -1.25
C[C@@H]([C@H](O)c1ccc(O)cc1)N1CCC(Cc2ccccc2)CC1.C[C@H]([C@@H](O)c1ccc(O)cc1)N1CCC(Cc2ccccc2)CC1 | 8.99
CCC[C@@H]1CC2=CC(=O)CC[C@]2(C)[C@H]2CC[C@@]3(C)[C@@H](CC[C@@]3(O)CCC(=O)[O-])[C@H]12 | -2.26
CN1CCN(C(c2ccccc2)c2ccc(Cl)cc2)CC1 (centres unmarked) | 44.4
C#CC[C@H](c1nc2cc(Cl)ccc2c(=O)n1Nc1ccccc1)N(CCCN)C(=O)c1cccc(Cl)c1F | 68.4
Clc1ccc(C(OCCN2CCCCC2)c2ccccc2)cc1 (centres unmarked) | 63.9
O=C([O-])C(O)C(O)C(O)C(O)CO (centres unmarked) | -6.08
O=c1nc[nH]c2c([C@@H]3N[C@H](CO)[C@@H](O)[C@H]3O)c[nH]c12 | -0.15
O=c1ccn([C@@H]2O[C@H](COP(=O)([O-])OP(=O)([O-])OP(=O)([O-])O)C(O)C2O)c(=O)[nH]1 (some centres unmarked) | 0.02
CCCCCCCC/C=C\CCCCCCCC(=O)N[C@@H](CO)Cc1ccc(O)cc1 | -1.63
CCOC(=O)[C@H](C)C[C@@H](Cc1ccc(-c2ccccc2)cc1)NC(=O)CCC(=O)[O-] | 0.47
CC#C[C@@H](CC(=O)[O-])c1ccc(OCc2cccc(-c3ccc(C(F)(F)F)cc3)c2)cc1 | 2.55
CCN(CC)CCCCNc1ncc2cc(-c3c(Cl)cccc3Cl)c(NC(=O)NC(C)(C)C)nc2n1 | 69.2

SMILES | result_ITMP [%]
NC1=N[C@H]2[C@H](CCCCC(=O)O)SC[C@H]2N1 | -5.63
Oc1ccc(OCc2ccccc2)cc1 | -11.6
c1cc2c(cc1C1CCCCC1)c1c3n2CCNC3CCC1 (centres unmarked) | 84.2
NC(=O)c1cc[n+](CC2=C(C(=O)[O-])N3C(=O)[C@@H](NC(=O)[C@@H](c4ccccc4)S(=O)(=O)[O-])[C@H]3SC2)cc1 | 4.59
C[C@@H](O[C@H]1OCCN(Cc2n[nH]c(=O)[nH]2)[C@H]1c1ccc(F)cc1)c1cc(C(F)(F)F)cc(C(F)(F)F)c1 | 2.55
O=C1OC2(c3cc(I)c([O-])c(I)c3Oc3c2cc(I)c([O-])c3I)c2c(Cl)c(Cl)c(Cl)c(Cl)c21 | -9.57
Cc1c(N(C)CS(=O)(=O)[O-])c(=O)n(-c2ccccc2)n1C | -4.64
CN1CCN(CCCN2c3ccccc3Sc3ccc(S(=O)(=O)N(C)C)cc32)CC1 | 50.3
CC(=O)O[C@@]12CO[C@@H]1C[C@H](O)[C@@]1(C)C(=O)[C@H](O)C3=C(C)[C@@H](O)C[C@@](O)([C@@H](OC(=O)c4ccccc4)[C@H]21)C3(C)C | -5.35
Cc1cc(S(=O)(=O)[O-])c2c(C)ccc(C(C)C)cc1-2 | -3.22
O=C1[C@@H]2[C@H]3CC[C@H](C3)[C@@H]2C(=O)N1C[C@@H]1CCCC[C@H]1CN1CCN(c2nsc3ccccc23)CC1 | 3.52
O=S(=O)(c1cccc2cnccc12)N1CCNCC1 | 0.47
O=C([O-])[C@H](O)[C@@H](O)[C@H](O)[C@H](O)CO | -4.67
CC/C(=C(\c1ccc(O)cc1)c1ccc(OCCN(C)C)cc1)c1ccccc1 | 20.4
CC(C)(C)/[N+]([O-])=C/c1ccc(S(=O)(=O)[O-])cc1S(=O)(=O)[O-] | -0.44
CC[C@]1(O)C[C@@H]2C[N@@](CCc3c([nH]c4ccccc34)[C@@](C(=O)OC)(c3cc4c(cc3OC)N(C)[C@H]3[C@@](O)(C(=O)OC)[C@H](OC(C)=O)[C@]5(CC)C=CCN6CC[C@]43[C@@H]65)C2)C1 | 8.57
COCC(=O)O[C@]1(CCN(C)CCCc2nc3ccccc3[nH]2)CCc2cc(F)ccc2[C@@H]1C(C)C | 88.2
CC[C@H]1[C@@H](O)C2C3CC[C@H]([C@H](C)CCC(=O)O)[C@@]3(C)CCC2[C@@]2(C)CC[C@@H](O)C[C@@H]12 (some centres unmarked) | -3.95
COc1cc(N2CCC(N3CCN(C)CC3)CC2)ccc1Nc1ncc(Cl)c(Nc2ccccc2P(C)(C)=O)n1 | -0.55
N=C(N)SCCc1ccc(OCc2ccc([N+](=O)[O-])cc2)cc1 | 70
CCOc1cc2ncc(C#N)c(Nc3ccc(OCc4ccccn4)c(Cl)c3)c2cc1NC(=O)/C=C/CN(C)C | 0.53
C[C@@H]1CC2C3CCC4=CC(=O)C=C[C@]4(C)[C@@]3(F)[C@@H](O)C[C@]2(C)[C@@]1(O)C(=O)COP(=O)([O-])[O-] (some centres unmarked) | -3.97
OC(CN1CCNCC1)Cn1c2ccc(Br)cc2c2cc(Br)ccc21 (centres unmarked) | 123

SMILES | result_ITMP [%]
C[C@H](CCC(=O)O)[C@H]1CC[C@H]2[C@@H]3CC[C@@H]4C[C@H](O)CC[C@]4(C)[C@H]3CC[C@]12C | -0.58
CC(=O)NCC(=O)N1[C@@H]2CC[C@H]1c1ccc(Nc3ncc(C(F)(F)F)c(NC4CCC4)n3)cc12 | 2.85
C[C@]12CC[C@@H]3c4ccc(OC(=O)N(CCCl)CCCl)cc4CC[C@H]3[C@@H]1CC[C@@H]2OP(=O)([O-])[O-] | -4.08
N=C(N)Nc1nc(CSCCN/C=N/S(=O)(=O)c2ccc(Br)cc2)cs1 | 0.59
CN1CCN(CCOc2cc(OC3CCOCC3)c3c(Nc4c(Cl)ccc5c4OCO5)ncnc3c2)CC1 | 58.5
O=C(N[C@H](Cc1ccccc1)C(=O)O)c1sc2cc(F)ccc2c1Cl | -1.39
CC1(C)CCC(C)(C)c2c1cc(C(=O)Nc1cc(F)c(C(=O)O)c(F)c1)c(O)c2Cl | -2.47
CN1C2CCC1CC(OC(c1ccc(F)cc1)c1ccc(F)cc1)C2 (centres unmarked) | 61.5
C[C@]12CC[C@H](O)CC1=CCC1C2CC[C@]2(C)C(=O)CC[C@@H]12 (some centres unmarked) | 13.7
O=C(O)c1cnn(-c2nc3cc(Cl)c(OC(F)(F)F)cc3[nH]2)c1 | -2.3
CO[C@H]1/C=C/O[C@@]2(C)Oc3c(C)c(O)c4c(O)c(cc([O-])c4c3C2=O)NC(=O)/C(C)=C\C=C\C(C)[C@H](O)[C@@H](C)[C@@H](O)[C@@H](C)[C@H](OC(C)=O)[C@@H]1C (some centres unmarked) | -1.11
C[C@H](Cc1ccc(OCC(=O)[O-])cc1)NC[C@H](O)c1cccc(Cl)c1 | -1.85
CN(C)CCCn1cc(C2=C(c3c[nH]c4ccccc34)C(=O)NC2=O)c2ccccc21 | -0.11
COc1ccc(CCN)cc1OC | -4.61
CCCC(=O)[O-] | -6.95
COc1cc2c(NC3CCN(C4CCCCC4)CC3)nc(N3CCCN(C(C)C)CC3)nc2cc1OCCCN1CCCCC1 | -1.55
CN1CCN(C(c2ccccc2)c2ccccc2)CC1 | 16.1
CCCCN1[C@@H]2CC[C@H]1C[C@@H](OC(c1ccc(F)cc1)c1ccc(F)cc1)C2 | 51.4
CC(C(=O)O)c1ccc(C(=O)c2cccs2)cc1 (centres unmarked) | -0.4
OCCN1CCN(CCCN2c3ccccc3C=Cc3ccccc32)CC1 | 50.3
Fc1cc(-c2cccc3ncc(-c4cnn(C5CCNCC5)c4)nc23)cc(F)c1CN1CCOCC1 | 73.3
Cc1noc(-c2ccc(-c3ccc(CC(=O)[O-])cc3)cc2)c1NC(=O)O[C@H](C)c1ccccc1 | -0.34
O=S(=O)([O-])CCSSCCS(=O)(=O)[O-] | -11.7

SMILES | result_ITMP [%]
COc1ccc(C(=O)c2c(C)n(CCN3CCOCC3)c3ccccc23)cc1 | 0.58
CCOc1ccc(S(=O)(=O)[O-])c2cccnc12 | -2.55
O=S(=O)(NCCNC/C=C/c1ccc(Br)cc1)c1cccc2cnccc12 | 60.8
COc1cc2cc(c1Cl)N(C)C(=O)C[C@H](OC(=O)C(C)C)[C@]1(C)O[C@H]1[C@H](C)[C@@H]1C[C@@](O)(NC(=O)O1)[C@H](OC)/C=C/C=C(\C)C2 | -0.8
O=C([O-])CN(CCN(CC(=O)[O-])CC(=O)O)CCN(CC(=O)[O-])CC(=O)O | 0.03
C[C@@H]1[C@H](O)[C@@H](C)/C=C/C=C/C=C/C=C/C=C/C=C/C=C/[C@H](O[C@@H]2O[C@H](C)[C@@H](O)[C@H](N)[C@@H]2O)C[C@@H]2O[C@](O)(C[C@@H](O)C[C@@H](O)[C@H](O)CC[C@@H](O)C[C@@H](O)CC(=O)O[C@H]1C)C[C@H](O)[C@H]2C(=O)O | 0.23
COc1cc(CCc2cc(NC(=O)c3ccc(N4C[C@@H](C)N[C@@H](C)C4)cc3)n[nH]2)cc(OC)c1 | 30.8
CC1=CC(=O)[N-]S(=O)(=O)O1 | -5.65
CN1C2CC[C@@H]1C[C@@H](OC(=O)[C@H](CO)c1ccccc1)C2 | -4.79
CN1CCCC(n2nc(Cc3ccc(Cl)cc3)c3ccccc3c2=O)CC1 (centres unmarked) | 57.2
CCOc1ccc(-c2ccc(Cn3c(CC(C)(C)C(=O)[O-])c(SC(C)(C)C)c4cc(OCc5ccc(C)cn5)ccc43)cc2)cn1 | 0.09
O=C(CCc1ccncc1)NNC(=O)N1Cc2ccccc2Oc2ccc(Cl)cc21 | -1.3
CCN(CC)CCCCNc1ncc2cc(-c3cc(OC)cc(OC)c3)c(NC(=O)NC(C)(C)C)nc2n1 | 90.1
O[C@@H]1CO[C@H]2[C@@H]1OC[C@@H]2O | -0.79
CO[C@@H]1[C@H](OC(=O)NC(=O)CCl)CC[C@]2(CO2)[C@H]1[C@@]1(C)O[C@@H]1CC=C(C)C | 16.1
c1ccc(Cn2c(N3CCNCC3)nc3ccccc32)cc1 | 51.9
O=C([O-])C(O)Cc1ccc(O)c(O)c1 (centres unmarked) | 1.45
O=C(CN1CCN(Cc2ccc3c(c2)OCO3)CC1)N1c2ccccc2Sc2ccccc21 | 15.4
Cc1ccc(C)c(Oc2ccncc2C(=O)N2CCN(C3CC3)c3ccccc32)c1 | -4.61
CC(=O)c1ccc2c(c1)N(CCCN(C)C)c1ccccc1S2 | 42.6
